Here are results for nine compounds from PubChem BioAssay.

Inconclusive results are not listed. Calls of active or inactive are those of the source.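 Rule for the calls, unless noted: active = viability at or below 10% of carrier control in both of two separate runs; inconclusive = viability at or below 10% in only one of the two runs; inactive = the rest.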

As a reminder, the viability is a read-out of living cells in per cent, often relative to untreated cells. Usually inhibition stands for the relative decrease from the control value, in per cent.

Experiment [1] can be described thus: reducers of endogenous Her2 protein level, primary screen, SKBR3 breast tumor cells, AlphaScreen, ATP viability (AID 461;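 active = Her2 level under about 52% in both replicate screens, with viability over 70% of control, limit read from the data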;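 for Her2 level: lower value means less Her2 protein in the cells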;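 for viability: percent of carrier control wells set as 100% viability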). Particulars: 18-24 h, measured here: SKBR3 viability, ATP luminescence, at 10 µM. (Bead proximity is the source of the signal in Alpha formats.)
Experiment [2] concerns the target Receptor tyrosine-protein kinase erbB-2 (Homo sapiens) (UniProt P04626). The description is as above. The note with it: 18-24 h, at 10 µM, stronger effect = lower value.
A short description of experiment [3]: SK-BR-3 cell growth inhibitors, pilot screen, 24 h, human (AID 572).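 Note: compound exposure lasted between 18 and 24 h rather than exactly 24 h; 100% = carrier-treated control wells.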 Particulars: SK-BR-3 viability, CellTiter-Glo luminescence, at 10 µM, stronger effect = lower value. For orientation: Cellular ATP, detected with luciferase, serves as a proxy for viable cell number.
A short description of experiment [4]: HUVEC growth inhibition – cell-based, human, primary screen (AID 575;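 active = viability at or below 30% in both replicate assays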;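 note: 100% = median of untreated cell wells with 0.1% DMSO on each plate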). Particulars: HUVEC proliferation, CellTiter-Glo luminescence, 72 h; at 10 µM; stronger effect = lower value.
Experiment [5] in a line: growth inhibitors of H69AR lung tumor, primary screen, human, duplicate replicates (AID 580;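 active = viability at or under a set limit in both replicates, limit being median viability minus 3 SD, cut at about 48% in these data, passing the limit was not always enough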;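 note: 100% = mean luminescence of untreated wells and 0% = no signal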). Particulars: H69AR lung tumor cells viability, ATP luminescence, 72 h; at 10 µM; stronger effect = lower value.
Experiment [6] in a line: reversal of MRP1-mediated doxorubicin resistance, pilot screen, H69AR cells, doxorubicin co-treatment (AID 601;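 active = viability loss from added drug above about 55%, and viability with drug at most 40%, in both replicates, limit read from the data, passing the limit was not always enough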). Particulars: CellTiter-Glo, 72 h, at 10 µM; for differential viability (reversal): stronger effect = higher value.
The nature of experiment [7]: 384-well plate pilot, post-Golgi transport modulator project, inhibition of yeast transport mutant growth (AID 636; in the data active = inhibition above about 31%). The note with it: absorbance 615 nm, about 18 h, stronger effect = higher value.
A short description of experiment [8]: growth suppression of yeast trafficking mutant, preliminary HTS, modulators of trafficking downstream of Golgi apparatus project, 1536-format plate, OD 615 nm (AID 637; in the data active = inhibition above about 30%). The note with it: yeast transport mutant growth, absorbance 615 nm, 18 h; stronger effect = higher value.
The nature of experiment [9]: OD615 S. cerevisiae growth inhibition, permissive medium, pilot counter-assay, permissive growth control for S. cerevisiae lifespan shortening project (AID 705;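 active = growth inhibition above 25% in both replicates, a cutoff set 3 SD above the mean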). Particulars: OD615, 24 h, at 10 µM, stronger effect = higher value.
A short description of experiment [10]: Restrictive medium S. cerevisiae growth inhibition, OD615, pilot screen of yeast lifespan reduction project, restrictive growth control (AID 706;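 active = growth inhibition above a set limit, 3 SD over mean compound inhibition, in both replicates, cut at about 43% in these data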;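 note: modified DeaD lifespan yeast strain shifted to restrictive glucose medium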). The note with it: OD615, 48 h, at 10 µM, stronger effect = higher value.
Experiment [11] in a line: viability gain of MRP-1-high H69AR cells under doxorubicin, pilot screen, MRP-1 activator project, CellTiter-Glo, duplicate (AID 807;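 active = viability increase at or above a cutoff of the median across tested compounds plus 3 SD, cut at about 8.5% in these data, passing the limit was not always enough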;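 note: compound pretreatment 18-22 h then 72 h combined with doxorubicin; 0% = doxorubicin alone and 100% = vehicle without doxorubicin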). The note with it: H69AR viability with doxorubicin, CellTiter-Glo luminescence; at 10 µM; stronger effect = higher value.
Experiment [12] in a line: growth suppression of beta-catenin knockout HCT116, pilot screen, human colon tumor cells (AID 823;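 active = cell viability at or below a set limit in both duplicate runs, the limit being the all-compound median minus 4 SD, cut at about 23% in these data, passing the limit was not always enough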;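 note: 0% = wells killed by 20 µM Hyamine and 100% = untreated DMSO cell wells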). The note with it: CellTiter-Glo, 60 h, at 10 µM, stronger effect = lower value.
Experiment [13] in a line: growth suppression of PTEN-deleted HCT116, pilot screen, cell-based, HCT116 clonal line, CellTiter-Glo (AID 824;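 active = viability at or below 27.92% in each of two runs, the all-compound median minus 4 SD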;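 note: 0% = 20 µM Hyamine control and 100% = vehicle cell control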). Particulars: 60 h, at 10 µM, stronger effect = lower value.
The nature of experiment [14]: inhibitors of the yeast RAM network, pilot screen, dse1pr::URA3 reporter, 5-FOA selection (AID 869;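 active = inhibition over a set limit, the all-compound mean plus 3 SD, in both replicate runs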;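 note: 0% = DMSO wells with no growth and 100% = 10 µM 1-NA-PP1 with full growth; RAM network block rescues cells from 5-FOA so hits raise OD615 growth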). Particulars: S. cerevisiae dse1pr::URA3 5-FOA growth, OD615, 2 d; at 10 µM; stronger effect = higher value; strain carries analog-sensitive mutant Cbk1 kinase.
Experiment [15] in a line: RAM signaling pathway blockade in yeast – S. cerevisiae, Pdr1DBD-CYC8 efflux-inhibited sensitized strain, primary screen (AID 1298;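 active = RAM network inhibition above 8.4% in each of two replicates, 3 SD over the compound average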;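 note: 0% = DMSO untreated cells without growth and 100% = 10 µM 1-NA-PP1 full growth; higher means more yeast growth rescued from 5-FOA killing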). Particulars: S. cerevisiae cbk1-as DSE1-URA3 strain, 5-FOA growth OD615, 2 d; at 50 µM; stronger effect = higher value.
Where [16] appears, read: H69AR cells + 2 uM doxorubicin, measured here: viability with 2 uM doxorubicin, stronger effect = lower value.
The mark [17] stands for this setting: H69AR cells, compound alone cytotoxicity.

Sequence of Receptor tyrosine-protein kinase erbB-2 (Homo sapiens) (P04626 whole entry, looked up): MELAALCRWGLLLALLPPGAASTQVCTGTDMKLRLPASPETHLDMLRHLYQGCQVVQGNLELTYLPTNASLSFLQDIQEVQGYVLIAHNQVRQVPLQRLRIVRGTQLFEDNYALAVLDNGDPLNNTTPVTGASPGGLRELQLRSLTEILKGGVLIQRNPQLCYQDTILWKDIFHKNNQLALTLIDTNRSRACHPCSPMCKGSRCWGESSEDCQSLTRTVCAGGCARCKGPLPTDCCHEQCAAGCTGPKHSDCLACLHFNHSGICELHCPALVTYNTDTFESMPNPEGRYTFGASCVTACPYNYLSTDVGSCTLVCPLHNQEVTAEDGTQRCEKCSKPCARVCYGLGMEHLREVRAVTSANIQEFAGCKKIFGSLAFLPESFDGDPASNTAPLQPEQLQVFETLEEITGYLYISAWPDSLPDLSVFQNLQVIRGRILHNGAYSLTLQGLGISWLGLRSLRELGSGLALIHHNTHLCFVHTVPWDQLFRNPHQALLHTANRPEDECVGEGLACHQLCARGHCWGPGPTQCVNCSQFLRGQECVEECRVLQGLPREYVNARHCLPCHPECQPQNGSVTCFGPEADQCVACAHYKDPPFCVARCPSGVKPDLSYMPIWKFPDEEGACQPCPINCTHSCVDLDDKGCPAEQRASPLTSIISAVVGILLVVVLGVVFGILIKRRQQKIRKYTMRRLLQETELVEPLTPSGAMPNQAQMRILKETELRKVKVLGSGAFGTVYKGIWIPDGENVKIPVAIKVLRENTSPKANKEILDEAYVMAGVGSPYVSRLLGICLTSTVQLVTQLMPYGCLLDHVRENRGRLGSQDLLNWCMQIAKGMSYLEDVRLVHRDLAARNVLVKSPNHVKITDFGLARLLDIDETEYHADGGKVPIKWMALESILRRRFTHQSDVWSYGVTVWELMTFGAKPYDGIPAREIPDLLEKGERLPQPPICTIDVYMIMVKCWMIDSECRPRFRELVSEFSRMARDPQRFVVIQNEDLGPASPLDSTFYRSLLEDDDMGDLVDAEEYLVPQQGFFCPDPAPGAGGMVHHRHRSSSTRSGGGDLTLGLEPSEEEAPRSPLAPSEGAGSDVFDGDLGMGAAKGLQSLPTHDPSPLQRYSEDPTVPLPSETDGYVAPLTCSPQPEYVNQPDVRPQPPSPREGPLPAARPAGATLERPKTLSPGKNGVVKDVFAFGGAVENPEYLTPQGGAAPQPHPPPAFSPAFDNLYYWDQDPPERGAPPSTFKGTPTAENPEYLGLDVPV

`CCOC(=O)c1csc(NC(=O)C2CCCCC2)n1`: the viability in experiment [1] was 81%; in experiment [3] it was 81% (inactive); in experiment [4] it was 95% (inactive); in experiment [5] it was 96.5% (inactive); in [6] (setting [16]), 70.2%; in experiment [6] (setting [17]), 96.5%. Besides, the figures for the viability in experiment [12] and in [13] were 91.4% (inactive) and 94.6% (inactive), respectively. Also, the Her2 level in experiment [2] is 90% (inactive). In experiment [6] (H69AR cells + 2 uM doxorubicin), the differential viability (reversal) was 26.3% (inactive). For the same compound, the inhibition in experiment [7] is -1.47% (inactive); in experiment [8], 0.83% (inactive); in experiment [14], 0.89% (inactive). In addition, the growth inhibition in experiment [9] was -5.67% (inactive); in [10] it was 7.35% (inactive). For the same compound, the viability increase in [11] is 2.52% (inactive). Further, the RAM network inhibition in experiment [15] was 0.47% (inactive).
With `CSc1nc2c(c(=O)n1C)SC(C)C2` (stereo not drawn), the viability in experiment [1] is 97%; in experiment [3], 97% (inactive); in experiment [4] it was 103% (inactive); in experiment [5], 90.8% (inactive); in [6] (setting [16]), 95.4%; in experiment [6] (setting [17]) it was 90.8%. Further, the viability in experiment [12] was 103% (inactive); in [13], 93.5% (inactive). Moreover, in experiment [2], the Her2 level was 92.5% (inactive). Also, in experiment [6] (H69AR cells + 2 uM doxorubicin), the differential viability (reversal) was -4.56% (inactive). Further, the inhibition was -5.87% (inactive) in experiment [7], -1.67% (inactive) in [8] and 1.56% (inactive) in experiment [14]. Further, the results for the growth inhibition in [9] and in experiment [10] were -6.38% (inactive) and -10.4% (inactive), respectively. Also, the viability increase in [11] was -2.62% (inactive). In experiment [15], the RAM network inhibition is 5.01% (inactive).
Turning to `c1ccn2c(SCc3ccc4c(c3)OCCO4)nnc2c1`, the viability in experiment [1] is 108%; in experiment [3], 108% (inactive); in experiment [4] it was 93.8% (inactive); in experiment [5], 92.1% (inactive); in experiment [6] (setting [16]), 91.7%; in experiment [6] (setting [17]), 92.1%. The viability in experiment [12] was 96.6% (inactive); in experiment [13] it was 99.2% (inactive). For the same compound, the Her2 level in [2] was 108% (inactive). Moreover, the differential viability (reversal) in experiment [6] (H69AR cells + 2 uM doxorubicin) is 0.37% (inactive). Also, the inhibition was -3.47% (inactive) in [7], 1.67% (inactive) in experiment [8] and 0.305% (inactive) in [14]. Further, the growth inhibition in [9] is 6.86% (inactive); in experiment [10], 12.2% (inactive). Also, in [11], the viability increase was -0.85% (inactive). Moreover, the RAM network inhibition in experiment [15] is 5.34% (inactive).
Turning to `CC1(C)Oc2ccc3ccc(=O)oc3c2C(N2CCCCC2)C1O` (stereo not drawn), the viability is 103% in experiment [1]; 103% (inactive) in experiment [3]; 89.6% (inactive) in [4]; 92.6% (inactive) in [5]; 85.3% in experiment [6] (setting [16]); 92.6% in experiment [6] (setting [17]). The viability in experiment [12] was 101% (inactive); in [13] it was 98.2% (inactive). Further, the Her2 level in [2] is 94% (inactive). The differential viability (reversal) in experiment [6] (H69AR cells + 2 uM doxorubicin) was 7.25% (inactive). Moreover, the inhibition in experiment [7] is -0.52% (inactive); in experiment [8], -4.33% (inactive); in [14] it was 1.49% (inactive). In addition, the growth inhibition in [9] is -4.78% (inactive); in experiment [10], -7.54% (inactive). The viability increase in [11] was -2.43% (inactive). Moreover, in [15], the RAM network inhibition is 2.29% (inactive).
For the compound `O=C(c1ccc2nc(N3CCOCC3)sc2c1)N1CCCC1`, the viability in experiment [1] was 94%; in experiment [3] it was 94% (inactive); in experiment [4], 93.6% (inactive); in [5], 108% (inactive); in experiment [6] (setting [16]), 89.4%; in [6] (setting [17]) it was 108%. For the same compound, the viability in [12] is 99.1% (inactive); in experiment [13], 95.4% (inactive). Further, the Her2 level in experiment [2] was 96% (inactive). In addition, the differential viability (reversal) in experiment [6] (H69AR cells + 2 uM doxorubicin) was 18.8% (inactive). For the same compound, the inhibition in experiment [7] is -1.41% (inactive); in [8], 9.17% (inactive); in experiment [14] it was -0.14% (inactive). For the same compound, the growth inhibition in [9] is -2.18% (inactive); in experiment [10], -7.76% (inactive). Besides, the viability increase in [11] was -2.73% (inactive). In addition, the RAM network inhibition in experiment [15] was 1.02% (inactive).
`c1ccc2c(c1)nc(NC1CCCCC1)c1nncn12`: the viability is 98.5% in experiment [1]; 98.5% (inactive) in experiment [3]; 86.6% (inactive) in experiment [4]; 90.8% (inactive) in [5]; 70.9% in experiment [6] (setting [16]); 90.8% in experiment [6] (setting [17]). Besides, the viability in experiment [12] is 89.9% (inactive); in experiment [13] it was 83.3% (inactive). Also, the Her2 level in experiment [2] is 109% (inactive). Also, in experiment [6] (H69AR cells + 2 uM doxorubicin), the differential viability (reversal) was 19.9% (inactive). Further, the inhibition in [7] was -5% (inactive); in experiment [8] it was -1.17% (inactive); in experiment [14], 0.325% (inactive). Besides, the growth inhibition is -8.94% (inactive) in [9] and -7.48% (inactive) in experiment [10]. In addition, in [11], the viability increase is -6.65% (inactive). In addition, the RAM network inhibition in experiment [15] is 2.5% (inactive).
In the case of `O=C1c2ccccc2C(Nc2ccc3c(c2)OCCO3)N1Cc1ccc2c(c1)OCO2` (stereo not drawn), the viability in [1] is 91%; in experiment [3] it was 91% (inactive); in experiment [4], 64.8% (inactive); in [5], 86.4% (inactive); in [6] (setting [16]) it was 90.4%; in experiment [6] (setting [17]), 86.4%. Also, the figures for the viability in [12] and in experiment [13] were 82.2% (inactive) and 72.2% (inactive), respectively. The Her2 level in [2] is 94.5% (inactive). Further, in experiment [6] (H69AR cells + 2 uM doxorubicin), the differential viability (reversal) was -4.04% (inactive). The inhibition in experiment [7] was -5.73% (inactive); in experiment [8] it was 0.5% (inactive); in [14], 2.92% (inactive). The growth inhibition was -4.37% (inactive) in [9] and 8.02% (inactive) in [10]. Moreover, in experiment [11], the viability increase was 0.68% (inactive). Further, the RAM network inhibition in experiment [15] is 4.31% (inactive).
On to `CCCCSc1nc(CCC)cc(=O)[nH]1`, for which the viability in experiment [1] was 86.5%; in experiment [3], 86.5% (inactive); in experiment [4] it was 91.9% (inactive); in experiment [5], 88.2% (inactive); in experiment [6] (setting [16]) it was 88.5%; in experiment [6] (setting [17]), 88.2%. In addition, the viability in experiment [12] is 99.6% (inactive); in experiment [13] it was 104% (inactive). The Her2 level in experiment [2] was 118% (inactive). Moreover, the differential viability (reversal) in [6] (H69AR cells + 2 uM doxorubicin) was -0.345% (inactive). Besides, the inhibition in experiment [7] is 2.05% (inactive); in [8], -12.5% (inactive); in experiment [14] it was 0.635% (inactive). Further, the growth inhibition in [9] and in experiment [10] was -14.4% (inactive) in each case. Moreover, the viability increase in experiment [11] is -1.29% (inactive). Besides, in [15], the RAM network inhibition is 6.04% (inactive).
As to `Cc1ccc(C(=O)OCC(=O)Nc2ccc3c(c2)OCO3)o1`, the viability in experiment [1] was 110%; in experiment [3], 110% (inactive); in experiment [4], 102% (inactive); in [5], 97.3% (inactive); in experiment [6] (setting [16]) it was 95.3%; in experiment [6] (setting [17]), 97.3%. In addition, the results for the viability in experiment [12] and in experiment [13] were 97.6% (inactive) and 99.3% (inactive), respectively. For the same compound, the Her2 level in experiment [2] is 118% (inactive). Further, the differential viability (reversal) in [6] (H69AR cells + 2 uM doxorubicin) is 1.98% (inactive). For the same compound, the inhibition was -2.16% (inactive) in experiment [7], -5.87% (inactive) in experiment [8] and 0.95% (inactive) in experiment [14]. In addition, the growth inhibition in experiment [9] was -4.63% (inactive); in [10], -8.6% (inactive). Also, the viability increase in experiment [11] was -1.03% (inactive). Further, the RAM network inhibition in experiment [15] is 2.58% (inactive).
